Screening data as filed in PubChem.
AmpC inh no detg = inhibitors of E. coli AmpC beta-lactamase without detergent; P00811; 330,000 compounds, 0.52% hits; AmpC nitrocefin hydrolysis, absorbance 480 nm, 0.0001% Triton; Potency, µM (doses to about 57.1 µM), for inactives: at the top dose activity change, negative = inhibition, actives largely listed as inhibitors;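 further: potency means the concentration at half of the fitted maximal effect; plate controls were no compound for no effect and no enzyme for full effect; nearly all actives have a fitted effect of over 20% in size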
Target sequence (P00811 whole entry, looked up): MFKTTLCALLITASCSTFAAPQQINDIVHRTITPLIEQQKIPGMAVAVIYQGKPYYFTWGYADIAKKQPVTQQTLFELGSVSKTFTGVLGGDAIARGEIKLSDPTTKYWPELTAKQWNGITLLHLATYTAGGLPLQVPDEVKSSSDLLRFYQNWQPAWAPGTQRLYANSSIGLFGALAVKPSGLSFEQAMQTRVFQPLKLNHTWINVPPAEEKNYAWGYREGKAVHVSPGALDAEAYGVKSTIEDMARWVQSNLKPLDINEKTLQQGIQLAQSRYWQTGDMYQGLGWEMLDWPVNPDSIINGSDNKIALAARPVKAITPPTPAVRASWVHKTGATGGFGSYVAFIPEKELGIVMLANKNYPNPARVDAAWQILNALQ
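AmpC (5.3 nM in the dispensed reagent) in 20 mM phosphate pH 7.0 with 0.01% (detergent screen) or 0.0001% Triton X-100 was preincubated with compounds for 15 min at room temperature. Nitrocefin was then added from an 800 uM solution, and hydrolysis was followed at 480 nm.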
AMA1 RON2 block = AMA1-RON2 (P. falciparum) interaction inhibition | AlphaScreen AMA1-biotinylated RON2 peptide binding | 360,000 compounds, 0.2% hits | Potency, µM (doses to about 58.2 µM), for inactives: at the highest dose activity change, negative = inhibition, most hits filed as inhibitors;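 further: potency means the concentration at half of the fitted maximal effect; 0% = vehicle wells and -100% = peptide control; nearly all actives have a fitted effect of over 45% in size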
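AMA1 (3D7) with his tag at 25 nM final met compounds first, then biotinylated RON2 peptide at 25 nM; detection used donor plus acceptor beads, 10 µg/mL apiece, read by AlphaScreen after 30 min at room temperature.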
Shiga inhibitor = blocks Shiga toxin action in Vero cells | Vero cells, Shiga toxin protein synthesis inhibition reporter | inhibition, % at 38.7 µM | 290,000 compounds, 9.2% hits | AID 2315; in the data active means inhibition mostly above about 28%, no sharp cut-off; inactive means mostly below about 43%; further: 0% is about no effect
SARS PLP yeast = blocks SARS-CoV papain-like protease in a yeast assay; 330,000 compounds, 0.19% hits; S. cerevisiae expressing SARS-CoV PLpro, growth rescue; Potency, µM (doses to about 32.9 µM), for the others: at the highest dose activity, positive = growth rescue, hits mostly activators; AID 485353; calls by dose curve; further: potency means the concentration at half of the fitted maximal effect; 0% is about no effect; nearly all actives have a fitted effect of over 55% in size
Cycloheximide cs = counter-screen hit for Shiga toxin inhibitors, cycloheximide; max response, %; cell reporter, cycloheximide protein synthesis inhibition counterscreen; AID 2314; 300,000 compounds, 12% hits; in the data active means max response mostly above about 13%, no sharp cut-off; inactive means mostly below about 14%; further: read at 38.3 µM for the half of the compounds with a filed dose; 0% is about no effect
AmpC inh detg = inhibitors of E. coli AmpC beta-lactamase with detergent; P00811; AmpC hydrolysis of nitrocefin, absorbance 480 nm, 0.01% Triton; Potency, µM (doses to about 114 µM), for inactives: top-dose activity change, negative = inhibition, hits mostly inhibitors; 370,000 compounds, 0.041% hits;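 further: potency means the concentration at half of the fitted maximal effect; 0% = no-compound wells and -100% = no-enzyme wells; nearly all actives have a fitted effect of over 25% in size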
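AmpC (5.3 nM in the dispensed reagent) in 20 mM phosphate pH 7.0 with 0.01% (detergent screen) or 0.0001% Triton X-100 was preincubated with compounds for 15 min at room temperature. Nitrocefin was then added from an 800 uM solution, and hydrolysis was followed at 480 nm.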
* = called active by the depositor; ? = inconclusive; nt = no result shown; + = active, no number; [ ] = another dose, or the depositor's remark. Many of the other results were omitted from the sample, so hits are more common in it than they were. Unless noted, the call rests on the fitted dose curve; in most records, active means well fitted curve in the direction sought with a large enough effect; inconclusive means small, poorly fitted or top-dose-only effect, or another doubt; inactive means no such curve, though single readings can be large; an effect the other way counts as inactive or inconclusive.

SMILES	AmpC inh no detg	AMA1 RON2 block	Shiga inhibitor	SARS PLP yeast	Cycloheximide cs	AmpC inh detg
COc1ccc2c(c1)c(=O)oc1cc(OCC(=O)NCC3CCC(C(=O)O)CC3)ccc12 (centres undefined)	21%	1%	-5	0%	-3	?
CCC(=O)Nc1ccc(OCc2nc3ccccc3s2)cc1	-18%	11%	117*	-1%	44*	2%
O=C(NC(=S)N1CCCc2ccccc21)c1ccco1	-19%	41%	82*	0%	33*	7%
O=C(Nc1c(C(=O)c2ccccc2)oc2ccccc12)c1ccc(F)cc1	nt	nt	nt	nt	nt	24%
COc1ccc(S(=O)(=O)N2CCN(C(=O)c3c(C)nn(-c4ccccc4)c3C)CC2)cc1	58%	6%	nt	4%	nt	?
CCN(CC)CCN1C(=O)C(=O)/C(=C(/O)c2cccc(OC)c2)C1c1ccccn1 (centres undefined)	8%	25%	49	11%	15*	1%
COc1cc(OC)c(S(=O)(=O)Nc2ccccc2N2CCCCC2)cc1NC(C)=O	23%	-7%	2	3%	-4	-3%
CCC(C)NC(=O)C(Cc1ccccc1)n1cccc1 (centres undefined)	0.5µM*	-12%	-6	-8%	-3	?
COc1ccc(-c2csc(NC(C)=O)n2)cc1OC	-10%	6%	20	-4%	21*	?
COc1ccc(NC(=O)c2ccc3nccnc3c2)cc1	-2%	2%	88*	-18%	37*	?
CC(C)(C)n1cc(C(=O)c2ccccc2OCCCF)cn1	-5%	-4%	-4	-1%	-2	-4%
COc1cc(/C=N/n2c(C)n[nH]c2=S)ccc1OCc1ccc(F)cc1	-24%	1%	65*	8%	48*	-1%
Cc1cccc(N2CCN(C(=O)CCCn3c(=S)[nH]c4cc5c(cc4c3=O)OCO5)CC2)c1C	-30%	78%	-28	11%	2	2%
COC(=O)Cn1c(CN2CCN(c3ccccc3F)CC2)nc2c1c(=O)n(C)c(=O)n2C	nt	-9%	nt	nt	nt	nt
Cc1cc(Cl)ccc1OCC(=O)NCc1ccncc1	-3%	-4%	55	2%	31	-2%
CC(=O)N(CCN(C)C)c1nc2cc3c(cc2s1)OCCO3	-11%	0%	66*	1%	31*	-4%
CC(CNC(=O)COc1ccccc1)OC(=O)Nc1cccc(Cl)c1 (centres undefined)	16%	2%	8	-15%	1	?
O=C(CN1C(=O)c2ccccc2S1(=O)=O)NCc1ccccc1Cl	-4%	-8%	-12	-9%	-2	-8%
Cc1ccc(S(=O)(=O)Nc2cccc(C(=O)NCCCN3CCOCC3)c2)cc1F	-15%	-14%	nt	2%	nt	-2%
O=C(Nc1ccc(Cl)c(Cl)c1)N1CCC(c2ccccc2)C1 (centres undefined)	nt	nt	nt	nt	nt	-1%
Cc1cccc(OCC(=O)Nc2cccc(O)c2)c1	-18%	-2%	+	1%	30*	0%
Cc1ccc(NC2=C/C(=N/S(=O)(=O)c3cccs3)c3ccccc3C2=O)cc1	-30%	-15%	145*	-14%	48*	-5%
CCOc1ccc(CN(C(=O)c2cc3ccccc3oc2=O)C2CC2)cc1	-5%	-6%	26	-1%	12	-13%
CCSc1nsc(SCC)c1C(N)=O	-13%	-4%	-4	1%	-5	?
CCOC(=O)C1(Cc2cccc(OC)c2)CCCN(C(=O)c2ccc(OC)o2)C1 (centres undefined)	69%	-9%	113*	1%	41*	6%
SMILES	AmpC inh no detg	AMA1 RON2 block	Shiga inhibitor	SARS PLP yeast	Cycloheximide cs	AmpC inh detg
CCC(=O)N1CCCC1(C)C(=O)Nc1ccc2scnc2c1 (centres undefined)	nt	0%	nt	nt	nt	nt
Clc1ccc(CSc2nnc(-c3ccncc3)s2)cc1	-16%	-7%	-11	-1%	4	9%
COCCn1c(C)cc(C(=O)COC(=O)c2ccc(S(=O)(=O)N(C)C)cc2)c1C	3%	-10%	nt	-2%	nt	nt
Nc1ccc(N=Nc2ccccc2)c(N)n1	-31%	?	73*	-5%	52*	?
O=C(/C=C/c1cccs1)Nc1ccncc1	-35%	-2%	63*	-5%	44*	?
O=C1CC(/C=C/c2ccccn2)=Nc2ccccc2N1	4%	18%	57*	-1%	22*	-1%
O=C(CCNc1ccc(Cl)cc1)c1cccs1	-27%	6%[11.6 µM]	42*	3%	32*	?
CCOC(=O)c1c(C)[nH]c(C(=O)Nc2ccc(NC(C)=O)cc2)c1C	-14%[11.4 µM]	-2%	-9	-1%	-3	?
CC(C)C(C)NC(=O)COc1ccc(OCc2ccccc2)cc1 (centres undefined)	13%	-17%	33	-4%	19	2%
Cc1cccc(-n2cc(-c3ccc([N+](=O)[O-])cc3)[nH]c2=S)c1	-24%	78%	105*	-1%	24*	2%
Cc1noc(C)c1S(=O)(=O)N(C)C[C@H]1OCc2cnnn2CCCC(=O)N([C@H](C)CO)C[C@@H]1C	nt	0%	nt	nt	nt	nt
COCCCN(Cc1ccco1)C(=O)CSc1nc2ncccc2[nH]1	-12%	-2%	10	-1%	1	5%
COc1ccccc1NC(=O)Nc1ccncc1	-21%	-5%	34	-4%	-1	?
NC(=O)c1ccccc1NC(=O)/C=C/c1cccc(Cl)c1	-32%	2%	118*	0%	45*	-5%
COc1ccc2nc(NC(=O)CCNC(=O)c3ccco3)sc2c1	-16%	-5%	nt	-9%	nt	-23%
Cc1cccc(S(=O)(=O)c2c(N)n(/N=C/c3cccnc3)c3nc4ccccc4nc23)c1	-15%	8%	-26	-2%	-3	-5%
CC(C)(C)Nc1nc2cc([N+](=O)[O-])ccc2o1	-19%	-6%	48*	2%	17*	1%
CCN(CC)c1ccc(C(=O)Nc2cccc(F)c2)cc1	-48%	1%	42	-7%	28*	?
COC(=O)c1ccc(NC(=O)c2nc(-c3ccc(Cl)cc3)n3c2CCCCC3)cc1	nt	nt	nt	nt	nt	17%
CC(=O)c1ccc(OCc2cc(C(=O)NC(C)CCn3cccn3)no2)cc1 (centres undefined)	-2%	-13%	111*	-2%	66*	0%
N#Cc1c(/N=C/N2CCOCC2)sc2c1CCCCC2	35%	1%	107*	2%	24	-15%
CCOC(=O)C1CCCN(C(=O)CSc2ccc(Br)cc2)C1 (centres undefined)	20%	-9%	65*	-7%	42*	-4%
N=c1n(CCN2CCOCC2)c2ccccc2n1CC(=O)c1ccc(Cl)c(Cl)c1	198%	36%	11	-25%	24*	4%
CN(C)S(=O)(=O)c1cccc(NC(=O)COC(=O)c2cc3ccccc3oc2=O)c1	-3%	11%	134*	0%	51*	6%
